Screening data (PubChem BioAssay)
Cycloheximide cs = counter-screen for Shiga toxin inhibitors: cycloheximide protein synthesis inhibition | cell reporter, cycloheximide protein synthesis inhibition counterscreen | max response, % | actives 12% (n = 300,000) | AID 2314; in the data active means max response mostly above about 13%, no sharp cut-off; inactive means mostly below about 14%; further: read at 38.3 µM for the half of the compounds with a filed dose; 0% is about no effect
LASV entry inh = inhibitors of Lassa virus binding or cell entry. Lassa virus pseudotype entry inhibition, cell reporter. Potency, µM (doses to about 37.9 µM), for inactives: at the highest dose activity change, negative = inhibition, hits mostly inhibitors. actives 1.2% (n = 300,000). AID 540256; calls by dose curve; tested in HEK293 cells; further: potency means the concentration at half of the fitted maximal effect; on the % scale 0 is the no-effect control and ±100 the full control effect; nearly all actives have a fitted effect of over 50% in size
Shiga toxin inh = inhibitors of Shiga toxin in Vero cells; Vero cells, Shiga toxin protein synthesis inhibition reporter; inhibition, % at 38.7 µM; actives 9.2% (n = 290,000); AID 2315; in the data active means inhibition mostly above about 28%, no sharp cut-off; inactive means mostly below about 43%; further: 0% is about no effect
Marburg entry inh = blocks Marburg virus binding to or entry into cells; Potency, µM (titrated, usually from 37.8 µM), for inactives: at the highest dose activity change, negative = inhibition, hits mostly inhibitors; Marburg virus pseudotyped entry inhibition, cell reporter; AID 540276; actives 1.8% (n = 300,000); calls by dose curve; tested in HEK293 cells; further: potency means the concentration at half of the fitted maximal effect; on the % scale 0 is the no-effect control and ±100 the full control effect
* hit, by the source's call; [ ] = dose if it differs, or a comment. Rows were chosen to be rich in hits. Some 12% of all compounds tested hit in one or more screens of this group.

How did Cc1cc(C)c2c(=O)n(-c3ccccc3)[nH]c2n1 do in these assays?
Cycloheximide cs: 50.7*; LASV entry inh: 23.8%; Shiga toxin inh: 88.4*; Marburg entry inh: 16.5%

How did Cn1ncc(Br)c1C(=O)N1CCc2ccccc21 do in these assays?
Cycloheximide cs: -2.5; LASV entry inh: 2.5%; Shiga toxin inh: 15.7; Marburg entry inh: 6.1%

Results for CC(/C=C/C=C/c1ccccc1)=N\NC(=O)c1cccnc1 ?
Cycloheximide cs: -1.7; LASV entry inh: 4.5%; Shiga toxin inh: 23.0; Marburg entry inh: 6.3%[14.2 µM]

What do the screens show for `CC1CCCCC1NC(=S)Nc1ccc(Cl)cc1Cl` (stereo not drawn)?
Cycloheximide cs: 11.8; LASV entry inh: 1.2%; Shiga toxin inh: 31.4*; Marburg entry inh: -27.1%[46.1 µM]

What do the screens show for `Cc1ccc(C2C(C(=O)c3cccs3)=C(O)C(=O)N2c2cccc(C)n2)cc1` (stereo not drawn)?
Cycloheximide cs: 17.1*; LASV entry inh: 14.7%; Shiga toxin inh: 70.4*; Marburg entry inh: inconclusive

What do the screens show for `O=C(c1ccc(Cl)c(S(=O)(=O)N2CCCCCC2)c1)N1CCCCC1`?
Cycloheximide cs: 16.6*; Shiga toxin inh: 38.9*

Results for COc1ccc(OC)c(-c2csc(N(C)C(=O)c3ccco3)n2)c1 ?
Cycloheximide cs: 1.2

How did O=C(Nc1nc2ccccc2[nH]1)c1ccc(OC(F)F)cc1 do in these assays?
Cycloheximide cs: 19.1*; LASV entry inh: inconclusive; Shiga toxin inh: 58.8*; Marburg entry inh: inconclusive

Results for CCC(C)NCC(=O)Nc1ccc(-c2nc3cc(NC(=O)CNC(C)CC)ccc3o2)cc1 (stereo not drawn) ?
Cycloheximide cs: -3.9; LASV entry inh: inconclusive; Shiga toxin inh: 18.8; Marburg entry inh: inconclusive

How did CC(C)c1ccc(N(CC(=O)NCc2ccco2)C(=O)CCC(=O)Nc2ccccn2)cc1 do in these assays?
Cycloheximide cs: 11.0*; Shiga toxin inh: 51.1*; Marburg entry inh: -10.1%[46.1 µM]

How did CCCCn1c(NS(=O)(=O)c2ccccc2)c(C(=O)OCC)c2nc3ccccc3nc21 do in these assays?
Cycloheximide cs: 3.7; LASV entry inh: inconclusive; Shiga toxin inh: -9.3; Marburg entry inh: 4.61µM*

How did Cc1c(C(=O)O)cccc1-c1ccc(/C=N/n2cnnc2)o1 do in these assays?
Cycloheximide cs: 28.1*; LASV entry inh: inconclusive; Shiga toxin inh: 37.7; Marburg entry inh: 3.5%[46.1 µM]

How did Cc1ccc(NC(=O)NC(=S)NC(=O)c2ccccc2)cc1 do in these assays?
Cycloheximide cs: 48.3*; LASV entry inh: inconclusive; Shiga toxin inh: 87.7*; Marburg entry inh: 11.5%

What do the screens show for `COCCn1c(SCC(=O)c2ccccc2)nc2c(c1=O)SCC2`?
Cycloheximide cs: -2.2; LASV entry inh: 4.4%[46.1 µM]; Shiga toxin inh: -25.4; Marburg entry inh: -2.4%[46.1 µM]

Results for COc1ccc(C(=O)C2CCCN(C(=O)c3cccs3)C2)cc1F (stereo not drawn) ?
Cycloheximide cs: -0.2; LASV entry inh: -17.2%; Shiga toxin inh: -9.4; Marburg entry inh: -27.7%[46.1 µM]

Results for CCOc1cc(C=C(C(=O)OC)C(=O)OC)ccc1OCc1ccc([N+](=O)[O-])cc1 ?
Cycloheximide cs: -4.5; LASV entry inh: 3.55µM*; Shiga toxin inh: -15.9; Marburg entry inh: 2.82µM*

How did CN(CC(=O)Nc1ccc(Cl)c(S(=O)(=O)N(C)C)c1)Cc1ccccc1 do in these assays?
Cycloheximide cs: 39.6*; LASV entry inh: inconclusive; Shiga toxin inh: 73.5*; Marburg entry inh: -1.9%[46.1 µM]

Results for O=C(O)CCn1c(SCCOc2ccccc2F)nc2ccccc21 ?
Cycloheximide cs: 18.0*; Shiga toxin inh: 5.2

Results for Cc1cc(C)cc(-n2c(SCC(=O)N3CCCCCC3)nc3c([nH]c4ccccc43)c2=O)c1 ?
LASV entry inh: -9.5%[46.1 µM]

How did O=C(Cc1cccs1)N1CCN(c2nc(-c3ccc(Cl)cc3)cs2)CC1 do in these assays?
Cycloheximide cs: -5.1; LASV entry inh: -25.1%; Shiga toxin inh: -4.6; Marburg entry inh: inconclusive

Results for O=C(Nc1ccc2nsnc2c1)c1ccc2c(c1)OCO2 ?
Cycloheximide cs: 31.5*; LASV entry inh: 11.6µM*; Shiga toxin inh: 63.9*; Marburg entry inh: inconclusive

Results for CN1CCN(C2CC(=O)N(c3ccc4c(c3)OCCO4)C2=O)CC1 (stereo not drawn) ?
Cycloheximide cs: 34.4*; LASV entry inh: 4.1%; Shiga toxin inh: 54.2; Marburg entry inh: -0.5%[46.1 µM]

What do the screens show for `CCOC(=O)c1nn(-c2ccc(Cl)cc2)cc1O`?
Cycloheximide cs: 56.0*; Shiga toxin inh: 101.2*

What do the screens show for `Cc1ccc(C2=Nc3ccccc3NC(C)(c3ccc(C)o3)C2)o1` (stereo not drawn)?
Cycloheximide cs: 59.6*; LASV entry inh: -3.0%; Shiga toxin inh: 82.1*; Marburg entry inh: -5.3%

How did COc1nc(-c2ccccc2)ncc1S(=O)(=O)c1ccccc1 do in these assays?
Cycloheximide cs: -1.5; LASV entry inh: -17.7%; Shiga toxin inh: 21.3; Marburg entry inh: -3.1%

How did CC(NC(=O)CCc1nnc(-c2ccccc2)o1)c1ccccc1 (stereo not drawn) do in these assays?
Cycloheximide cs: 35.3*; Shiga toxin inh: 124.1*

How did O=C(NCCOc1ccccc1)C1CCC(=O)N(CCN2CCOCC2)C1 (stereo not drawn) do in these assays?
Cycloheximide cs: -1.5; Shiga toxin inh: -4.2

What do the screens show for `O=C(/C=C/c1ccco1)Nc1sc2c(c1C(=O)O)CCC2`?
Cycloheximide cs: 42.5*; LASV entry inh: inconclusive; Shiga toxin inh: 51.6*; Marburg entry inh: inconclusive

How did CCC(C)NS(=O)(=O)c1cc2c3c(c1)CCC(=O)N3CCC2 (stereo not drawn) do in these assays?
Cycloheximide cs: -2.0; Shiga toxin inh: -6.7

What do the screens show for `Cc1c(C)c(C)c(C(=O)C2CCN(c3ccc([N+](=O)[O-])cn3)CC2)c(C)c1C`?
Cycloheximide cs: -1.2; LASV entry inh: 3.9%; Shiga toxin inh: -3.6; Marburg entry inh: -3.7%

How did Cc1nc(-c2ccccc2)sc1-c1nc(-c2ccncc2)ncc1S(=O)(=O)c1ccccc1 do in these assays?
Cycloheximide cs: 12.7; LASV entry inh: inconclusive; Shiga toxin inh: -11.4; Marburg entry inh: 4.47µM*

How did COc1ccc(-n2nc(C(=O)NCC(=O)N3CCC(C)CC3)c3ccccc3c2=O)cc1Cl do in these assays?
Cycloheximide cs: 37.6; LASV entry inh: inconclusive; Shiga toxin inh: 49.2*; Marburg entry inh: inconclusive

What do the screens show for `CCOc1ccc(CCNC(=O)c2ccc(CSCc3ccccc3C)o2)cc1OCC`?
LASV entry inh: 1.7%[46.1 µM]

How did COc1ccc(-c2csc(CCn3nc(C)cc3C)n2)cc1OC do in these assays?
Cycloheximide cs: 14.9; LASV entry inh: -2.7%[46.1 µM]; Shiga toxin inh: -3.4; Marburg entry inh: -6.8%[46.1 µM]

What do the screens show for `Nc1n[nH]c(-c2ccccc2[N+](=O)[O-])n1`?
Cycloheximide cs: 0.6; LASV entry inh: 17.7%; Shiga toxin inh: -1.9; Marburg entry inh: inconclusive

What do the screens show for `CCc1nn(CC(=O)NCCC(C)C)c(=O)c2cc3c(OC)cccc3n12`?
Cycloheximide cs: -1.8; Shiga toxin inh: -5.8

Results for Cc1cccc(NC(=O)c2ccc(S(=O)(=O)C(F)F)cc2)c1C ?
Cycloheximide cs: 16.1*; LASV entry inh: 8.7%; Shiga toxin inh: 23.5; Marburg entry inh: -0.7%

Results for O=C1CC(N(CCc2ccccc2)C(=S)Nc2cc(Cl)ccc2Cl)C(=O)N1c1c(Cl)cccc1Cl (stereo not drawn) ?
Cycloheximide cs: -1.4; LASV entry inh: inconclusive; Shiga toxin inh: -3.5; Marburg entry inh: 12.6µM*

Results for CC(C)CC(=O)NC(=S)Nc1ccc(CN2CCOCC2)cc1 ?
Cycloheximide cs: 11.0; LASV entry inh: 24.9%[46.1 µM]; Shiga toxin inh: 33.4*; Marburg entry inh: inconclusive

How did Cc1nn(-c2ccccc2)c(C)c1C(=O)OCC(=O)N(C)C1CCS(=O)(=O)C1 (stereo not drawn) do in these assays?
Cycloheximide cs: 33.0*; LASV entry inh: 0.8%; Shiga toxin inh: 61.1*; Marburg entry inh: inconclusive

Results for COc1cccc(N2CCN(Cc3cc(=O)oc4cc(C)ccc34)CC2)c1 ?
LASV entry inh: -15.1%[46.1 µM]; Marburg entry inh: 3.0%[46.1 µM]

What do the screens show for `Clc1ccc(OCCN2CCOCC2)cc1`?
Cycloheximide cs: 4.7; Shiga toxin inh: 13.5
